Most compounds without a hit are left out; they make up all but 1.6% or so of the library.
LYP act – LYP phosphatase activators, primary screen, biochemical, DiFMUP fluorescence, 2 µM. Tyrosine-protein phosphatase non-receptor type 22 (Homo sapiens), Q9Y2R2. recombinant LYP; 0 = plate median, 100 = signal doubled. activation, % at 2 µM. 96,000 compounds, 0.11% hits;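 active means activation at 2 µM above a set limit, the mean plus 5 SD, cut at about 37% in these data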
TNAP act mid DEA – human TNAP enzyme activators, primary screen, biochemical, luminescent, intermediate phosphate acceptor level; Alkaline phosphatase, tissue-nonspecific isozyme (Homo sapiens), P05186; purified TNAP, CDP-star luminescence, 100 mM DEA, 30 min; active compounds read high; scale: 0 levamisole-inhibited, 1 vehicle-only enzyme; activation factor at 20 µM; 64,000 tested, under 10 active;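 active means activation factor of at least 2 at 20 µM, relative to controls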
PTPN22 inh 2 – PTPN22 phosphatase inhibitors, primary screen, biochemical, DiFMUP fluorescence, 2 µM; Tyrosine-protein phosphatase non-receptor type 22 (Homo sapiens), Q9Y2R2; inhibition, % at 2 µM; recombinant LYP catalytic domain; 96,000 compounds, 0.21% hits;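 active means inhibition at 2 µM at or above a set limit, the screen mean plus 3 SD, cut at about 24% in these data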;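 further: 0% = DMSO with enzyme and 100% = enzyme fully blocked by orthovanadate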
PLAP act – PLAP enzyme activators, biochemical, luminescence, HTS. purified PLAP enzyme, luminescent substrate read-out; active compounds read high. Alkaline phosphatase, placental type (Homo sapiens), P05187. activation fold at 20 µM. AID 696, 2007. 96,000 compounds, 1.2% hits; in the data active means activation fold above about 2
Target sequence (P05187 whole entry, looked up): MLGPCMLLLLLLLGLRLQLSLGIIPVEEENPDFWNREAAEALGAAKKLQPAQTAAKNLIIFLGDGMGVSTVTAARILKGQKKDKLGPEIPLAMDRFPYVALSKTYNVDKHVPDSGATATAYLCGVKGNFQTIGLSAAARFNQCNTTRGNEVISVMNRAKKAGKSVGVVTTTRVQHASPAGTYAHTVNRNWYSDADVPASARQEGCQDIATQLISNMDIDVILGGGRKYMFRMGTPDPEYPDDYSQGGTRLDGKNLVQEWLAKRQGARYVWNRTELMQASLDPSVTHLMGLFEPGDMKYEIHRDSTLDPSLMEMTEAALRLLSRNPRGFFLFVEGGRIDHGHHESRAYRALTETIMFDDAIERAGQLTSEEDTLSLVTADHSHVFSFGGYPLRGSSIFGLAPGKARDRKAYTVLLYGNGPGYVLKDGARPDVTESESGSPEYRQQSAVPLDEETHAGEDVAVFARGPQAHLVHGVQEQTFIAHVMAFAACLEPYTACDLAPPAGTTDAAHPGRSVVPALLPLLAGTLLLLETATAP
MT1-MMP txn act – MT1-MMP promoter reporter activation – cell-based, luciferase luminescence, primary screen; activation factor at 10 µM; HT1080 MT1-MMP promoter luciferase reporter, overnight; active compounds read high; 86,000 compounds, 0.16% hits;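 active means activation factor of at least 2 for MT1-MMP transcription at 10 µM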
* = called active by the depositor; . = no result shown.

SMILES	LYP act	TNAP act mid DEA	PTPN22 inh 2	PLAP act	MT1-MMP txn act
C=CCNC(=S)NNC(=O)c1ccc2c(c1)OCO2	-4.4	.	7.5	2.2*	.
COc1ccc2nc(SCC(=O)Nc3ccc(S(=O)(=O)Nc4nccc(C)n4)cc3)[nH]c2c1	3.5	.	-3.9	1.1	.
CNC(=S)NNC(=O)c1cccn(Cc2ccc(Cl)c(Cl)c2)c1=O	-68.6	.	69.4*	1.9	.
COc1ccc(C2(O)CCN(CC(=O)Nc3nccs3)CC2)c(OC)c1	7.3	0.9	-8.8	2.4*	1.1
COCCN(C(=O)CN1CCc2ccccc2C1)c1c(N)n(Cc2ccccc2)c(=O)[nH]c1=O	-15.8	0.9	16.3	1.3	1.1
COc1ccccc1NC(=S)N1CCC(NC(=O)NC23CC4CC(CC(C4)C2)C3)CC1	-8.7	.	11.0	1.6	.
CCNC(=O)[C@H](C)/C=C/C(NC(=O)OCc1ccccc1)c1ccc(C(=O)OC)cc1 (stereo partly drawn)	.	.	.	.	1.1
Cc1ccccc1S(=O)(=O)NNC(=O)C(=O)NNc1ccccn1	3.4	.	1.3	2.4*	.
CCOc1ccc(N2CC(C(=O)Nc3ccccc3N3CCOCC3)CC2=O)cc1 (stereo not drawn)	9.7	.	-7.1	1.6	1.3
CCCCOC(=O)c1ccc(NC(=O)CSc2nncn2C)cc1	1.7	0.9	-2.4	1.6	0.4
O=C(Nc1ccccc1-c1nnc(SCc2ccccc2Cl)o1)c1ccccc1	-5.5	.	1.5	1	.
C=CCn1c(SCc2c(Cl)cccc2Cl)nnc1-c1cccnc1	18.2	.	-15.1	0.9	1.1
Cn1cnnc1SCC(=O)Nc1ccc2nc(SCc3ccccc3F)sc2c1	6.7	.	-4.1	2*	1.8
Cc1ccc(/C=N/Nc2ncc(Cl)cc2Cl)s1	-8.7	.	10.1	2.8*	1.6
CC1(C)CC(=O)c2c(oc3cc4c(cc23)OCO4)C1	.	.	.	.	1
Cc1ccc(NC2OC(CO)C(O)C(O)C2O)cc1 (stereo not drawn)	20.6	.	-17.8	1	1
C=CCSc1nncn1/N=C/c1ccc(OC)cc1	0.5	0.8	0.7	1.5	2*
Clc1cccc(-c2nnc(SCc3nc4ccccc4[nH]3)n2Cc2ccco2)c1	-5.7	1	3.7	2.2*	1
Cc1ccc(CNC(=O)[C@H](C)[C@H]2C[C@]2(C)[C@H](NC(=O)OCc2ccccc2)c2ccccc2)c(F)c1F	.	.	.	.	1.2
COc1ccc2nc(Nc3nc(CSc4nnnn4-c4ccccc4)cc(=O)[nH]3)nc(C)c2c1	-8.3	.	5.5	2.2*	0.8
CCc1nnc(NC(=O)CN2CCC(O)(c3ccccc3OC)CC2)s1	-6.4	1	9.5	1.4	1.1
CC(CC(C)C(=O)Nc1ccccc1C(C)(C)C)C(=O)O (stereo not drawn)	-4.5	.	0.4	.	1.2
CCOC(=O)c1ccc(Nc2c(CC)c(C)nc3ncnn23)cc1	-13.6	1	9.6	.	1.1
O=C(NCC1COc2ccccc2O1)C1CCCN(S(=O)(=O)c2cnc[nH]2)C1 (stereo not drawn)	.	0.8	.	1.3	1.1
CCC1=C2CC[C@H]3C(=O)N(C)C(=O)[C@H]3[C@H]2[C@@]2(C)C(=NCc3ccccc3)OC(=O)N2C1=O	.	.	.	.	1.1
SMILES	LYP act	TNAP act mid DEA	PTPN22 inh 2	PLAP act	MT1-MMP txn act
CCCCNC(=O)Nc1nnc(-c2ccccc2)o1	5.7	.	-7.5	2.1*	1.2
CCc1ccc(OCC(=O)N/N=C2\CC(=O)c3ccccc32)cc1	-12.1	.	12.7	2.4*	.
COC(=O)c1ccc(C(NC(=O)OCc2ccccc2)/C(=C/[C@@H](C)C(=O)Nc2ccc(OC)cc2)c2cccnc2)cc1 (stereo partly drawn)	.	.	.	.	1.2
Cc1ccc(S(=O)(=O)NCc2nc3ccccc3[nH]2)cc1	-1.2	1.1	-2.6	2.3*	1.2
COC(=O)c1cc(Br)c(=O)n(-c2cccc(F)c2)c1	-12.5	.	15.0	1.1	1
COc1ccc(C(=O)Nc2nc(N3C(=O)c4ccccc4C3=O)n(-c3ccccc3)n2)cc1	-18.8	.	19.7	2.2*	1.1
CCC[C@@H]1C[C@@]1(CCC)C(NC(=O)c1ccco1)c1ccc(Cl)cc1 (stereo partly drawn)	.	.	.	.	1.1
CCOC(=O)c1cnc(Nc2nc3ccccc3o2)nc1C	-3.7	.	6.5	2.8*	.
COc1ccc(-c2cc(=O)[nH][nH]2)cc1OC	0.7	.	-3.5	2.2*	1.1
O=C(Cn1nc(C(F)F)cc1C(F)F)NNC(=S)Nc1ccc(Cl)cc1	2.5	.	-1.9	2*	.
Cc1ccc(O)c(-c2cc(C(F)(F)C(F)F)[nH]n2)c1	1.7	1.1	-4.0	2*	1.2
COc1ccc(O)c(/C=N\NC(=O)CCn2nnc3ccccc32)c1	-4.0	.	-0.1	2.1*	.
CCCCS(=O)(=O)NC1=NCN(C2CCN(Cc3ccccc3)CC2)CN1	-3.6	0.9	3.3	.	1.1
COC(=O)c1ccccc1NC(=O)C12CC3CC(C1)CC(n1cnc(Cl)n1)(C3)C2	-2.8	.	3.3	.	1.1
NC1=NC2(CCN(Cc3ccccc3)CC2)n2c(nc3ccccc32)N1	-5.1	1.3	2.9	2.6*	1.2
CCc1nnc(NC(=O)c2ccc(NS(=O)(=O)c3ccccc3)cc2)s1	.	0.9	.	.	.
CN1CCN(S(=O)(=O)c2ccc(NC(=O)c3ccc(Br)s3)cc2)CC1	9.2	1	-12.5	0.9	1.1
CCOC(=O)C1=C(C)N(CCCC(=O)O)C(=O)NC1c1ccccc1OC(=O)c1ccc(I)cc1 (stereo not drawn)	.	.	.	.	1.1
COC(=O)[C@@]1(Cc2ccc(F)cc2)[C@@H]2C(=CC(=O)[C@H]2CC(=O)C(=O)N(C)C)CN1C(=O)c1ccccc1	.	.	.	.	1.1
O=C(OCc1cccc2ccccc12)c1ccc2c(=O)[nH]c(CN3CCOCC3)nc2c1	-12.8	0.9	13.1	1.5	1.1
CCc1nnc(NS(=O)(=O)c2ccc(NC(=S)NC(=O)/C=C/c3ccc(C(C)C)cc3)cc2)s1	-30.9	.	33.4*	1.4	.
Clc1ccc(OCc2nnc(SCc3nc4ccccc4[nH]3)n2Cc2ccco2)cc1	-15.0	1.1	12.7	1.4	1.1
O=C(c1ccco1)n1c(=S)nc2ccccn21	6.3	1	-8.6	1.1	1.5
COCc1cc(=O)[nH]c(Nc2nc(C)c3ccccc3n2)n1	1.5	.	1.1	.	1
Cc1nc2cc(NC(=O)Nc3nccs3)ccc2n1C	10.0	0.9	-10.8	2*	0.9

Screens deposited in PubChem by several laboratories.
